Test [1] deals with Thyrotropin-releasing hormone receptor (Homo sapiens) (UniProt P34981). Kind of test: qHTS assay to identify small molecule agonists of the thyrotropin-releasing hormone receptor (TRHR) signaling pathway (AID 1346891; calls by dose curve; also: series mostly up to about 58 µM). Summed up:
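TRHR-expressing HEK293 cells were plated 18 h at 37 °C/5% CO2, loaded with calcium dye 2 h at 37 °C, then given compound in DMSO; fluorescence was read kinetically for 3 min at 1 s intervals.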
In general terms: Quantitative high-throughput screening tests each substance at several concentrations.

Test [2] can be described thus: Human pregnane X receptor (PXR) small molecule agonists, qHTS cell viability counter screen (AID 1346977). Also: nearly all actives have a fitted effect of over 50% in size. Summed up: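 PXR-Luc HepG2 cells in medium with 5% charcoal-stripped FBS were pre-incubated 5hr, then exposed to compounds for 24hr at 37C. Viability was read in the same wells by CellTiter-Fluor fluorescence, reagent added after 23hr with a 1hr incubation.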

The nature of test [3]: Caspase-3/7 induction in HepG2 cells by small molecules, qHTS assay (AID 1346978). Also: nearly all actives have a fitted effect of over 15% in size. In a few lines: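 Wild-type HepG2 cells (2,000/well) were settled 5 h at 37 C, 5% CO2, then exposed to compounds in DMSO for 17 h. Caspase-3/7 activity was read by luminescence 30 min after adding Caspase-Glo 3/7 reagent at room temperature.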
Test [4] in a line: Caspase-3/7 induction in CHO-K1 cells by small molecules, qHTS cell viability counter screen (AID 1346979). Also: nearly all actives have a fitted effect of over 35% in size. In a few lines:
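Wild-type CHO-K1 cells were seeded at 1,500 per well, rested 5hr at 37 C, then exposed to compounds in DMSO. After 16hr, CellTiter-Fluor reagent was added and fluorescence read 1hr later as the viability measure.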

Test [5] in a line: Caspase-3/7 induction in CHO-K1 cells by small molecules, qHTS assay (AID 1346980). Also: nearly all actives have a fitted effect of over 15% in size. In a few lines:
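Wild-type cells were seeded at 1,500 per well and settled 5 hr at 37 C, 5% CO2, then exposed to DMSO-dissolved compounds for 17 hr. Caspase-Glo 3/7 reagent was added, and luminescence was read after 30min at room temperature.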

Test [6] in a line: Caspase-3/7 induction in HepG2 cells by small molecules, qHTS cell viability counter screen (AID 1346981). Also: series mostly up to about 92 µM; nearly all actives have a fitted effect of over 30% in size. Summed up: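 Wild-type HepG2 cells, 2,000/well, settled 5 hr at 37 C, 5% CO2 before compound addition. Viability read by CellTiter-Fluor fluorescence, reagent added after 16 hr compound exposure, then 1 hr at 37C, in the same wells as the caspase read.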
In test [7] the target is Nuclear receptor subfamily 1 group I member 2 (Rattus norvegicus) (UniProt Q9R1A7). Briefly: Rat pregnane X receptor (rPXR) activation by small molecules, qHTS assay (AID 1346983). Also: nearly all actives have a fitted effect of over 20% in size. Particulars: rPXR luciferase reporter cells, One-Glo luminescence, 24 h; stronger effect = higher value. Summed up:
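Cell-based rPXR luciferase reporter assay, 2,000 cells per well, rested 5hr at 37 C before compound addition in DMSO, then 24 hr at 37 C. One-Glo reagent was added and luminescence read after 30 min at room temperature.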

The target of test [8] is Nuclear receptor subfamily 1 group I member 2 (Homo sapiens) (UniProt O75469). Kind of test: CYP3A4 induction through human pregnane X receptor (PXR) by small molecules, qHTS assay (AID 1346984). Also: nearly all actives have a fitted effect of over 40% in size. Summed up:
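DPX-2 HepG2 cells carrying a PXR response element and CYP3A4-promoter luciferase construct, treated with compounds 24 hr at 37C. Then P450-Glo CYP3A4 Luciferin-IPA substrate (3uM final) for 3 hr at 37C, One-Glo added, luminescence read.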

For test [9] the target is unchanged. Briefly: Human pregnane X receptor (PXR) activation by small molecules, qHTS assay (AID 1346985). Also: nearly all actives have a fitted effect of over 40% in size. In a few lines: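 DPX-2 cells (HepG2 co-transfected with a PXR response element and a CYP3A4-promoter luciferase construct) were seeded at 2,000 per well, rested 5 hr at 37C, then exposed to DMSO-dissolved compounds for 24 hr. Activation was read as luciferase luminescence.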

Test [10] has as its target Cytochrome P450 2D6 (Homo sapiens) (UniProt P10635). Briefly: Cytochrome P450 Family 2 Subfamily D Member 6 (CYP2D6) small molecule antagonists: luciferase reporter qHTS assay (AID 1671196). Also: nearly all actives have a fitted effect of over 50% in size. Also: potency is read from the fitted curve at half-maximal effect. Summed up: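 Cell-free P450-Glo system: CYP2D6 with proluciferin substrate was pre-incubated with compound for 10 min, then reacted with NADPH regeneration for 1 h at room temperature. Luciferin product was detected after 20 min, and data were reported as relative luminescence units.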
Background: Reporter assays use an easily measured gene product as a stand-in for the process of interest.

For test [11], the target named is Cytochrome P450 2C19 (Homo sapiens) (UniProt P33261). Briefly: Cytochrome P450 Family 2 Subfamily C Member 19 (CYP2C19) small molecule antagonists: luciferase reporter qHTS assay (AID 1671197). Also: nearly all actives have a fitted effect of over 65% in size. Also: potency is read from the fitted curve at half-maximal effect. Summed up: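 Inhibition of CYP2C19 was scored from loss of luminescence in a P450-Glo proluciferin substrate assay, NADPH-started and run 1 h at 37C, with ketoconazole as positive control.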

In test [12] the target is Cytochrome P450 2C9 (Homo sapiens) (UniProt P11712). Briefly: Cytochrome P450 Family 2 Subfamily C Member 9 (CYP2C9) small molecule antagonists: luciferase reporter qHTS assay (AID 1671198). Also: nearly all actives have a fitted effect of over 50% in size. Also: potency is read from the fitted curve at half-maximal effect. Summed up: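 CYP2C9 activity was measured with a P450-Glo proluciferin substrate. Enzyme–substrate mix was held with compound for 10 min at room temperature, then NADPH regeneration solution was added for 1 h at 37C. Luciferin product was read as luminescence.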

The target of test [13] is Cytochrome P450 1A2 (Homo sapiens) (UniProt P05177). Briefly: Cytochrome P450 Family 1 Subfamily A Member 2 (CYP1A2) small molecule antagonists: luciferase reporter qHTS assay (AID 1671199). Also: nearly all actives have a fitted effect of over 50% in size. Also: potency is read from the fitted curve at half-maximal effect. In a few lines:
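P450-Glo CYP1A2 enzyme–proluciferin substrate mix with compound 10 min at room temperature, then NADPH regeneration 1 h at room temperature. Luciferin detection reagent added, luminescence read after 20 min; furafylline positive control.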

Test [14] addresses Voltage-gated inwardly rectifying potassium channel KCNH2 (Homo sapiens) (UniProt Q12809). Briefly: Human Ether-a-go-go-Related Gene (hERG) channel small molecule antagonists: fluorescence cell-based qHTS assay (AID 1671200). In a few lines: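 U2OS cells expressing the channel were plated at 1000 cells/well, incubated overnight at 37 C, then loaded with FluxOR II thallium-sensitive dye for 1 h at room temperature in the dark, with a further 10 min at room temperature before stimulation.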
(In general: hERG is a cardiac potassium channel; its block is linked to QT prolongation.)

Test [15] has as its target Cytochrome P450 3A4 (Homo sapiens) (UniProt P08684). Kind of test: Cytochrome P450 Family 3 Subfamily A Member 4 (CYP3A4) small molecule antagonists: luciferase reporter qHTS assay (AID 1671201). Summed up: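 P450-Glo CYP3A4 system with proluciferin substrate; compounds preincubated 10 min RT with enzyme-substrate mix, then NADPH regeneration added for 1 h RT. Detection reagent 20 min, luminescence read as relative luminescence units.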

The target in test [16] is Nuclear receptor subfamily 1 group I member 2 (Homo sapiens) (UniProt O75469). Kind of test: Human pregnane X receptor (PXR) small molecule agonists, qHTS assay (AID 1346982). Also: nearly all actives have a fitted effect of over 35% in size. Summed up: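 PXR-Luc HepG2 reporter cells (CYP3A4-driven luciferase) in 5% charcoal-stripped FBS medium, plated 5 h before compound addition, then treated 24 h at 37C. Luciferase read by ONE-Glo luminescence after 30 min at room temperature.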

The results in this text go back to PubChem BioAssay (Tox21).

Molecules are shown by their SMILES. Several values for one entry are separate records, joined by “and”; a condition that tells them apart may be missing. Identical values can stand only once. Records with an inconclusive call do not appear. Some compounds were tested as several samples or in several runs, with calls that do not always agree. Activity calls are given as the source filed them. Unless noted, calls follow the shape of the dose curve; as a rule, active = well fitted curve in the direction sought with a large enough effect in the repeat runs; inconclusive = weak or mixed curves; inactive = no such curve, though single readings can be large; an effect the other way counts as inactive or inconclusive.
% is scaled to controls: 0 for no effect and ±100 for the full control effect.

Chain of Cytochrome P450 3A4 (Homo sapiens) (P08684 whole entry, looked up): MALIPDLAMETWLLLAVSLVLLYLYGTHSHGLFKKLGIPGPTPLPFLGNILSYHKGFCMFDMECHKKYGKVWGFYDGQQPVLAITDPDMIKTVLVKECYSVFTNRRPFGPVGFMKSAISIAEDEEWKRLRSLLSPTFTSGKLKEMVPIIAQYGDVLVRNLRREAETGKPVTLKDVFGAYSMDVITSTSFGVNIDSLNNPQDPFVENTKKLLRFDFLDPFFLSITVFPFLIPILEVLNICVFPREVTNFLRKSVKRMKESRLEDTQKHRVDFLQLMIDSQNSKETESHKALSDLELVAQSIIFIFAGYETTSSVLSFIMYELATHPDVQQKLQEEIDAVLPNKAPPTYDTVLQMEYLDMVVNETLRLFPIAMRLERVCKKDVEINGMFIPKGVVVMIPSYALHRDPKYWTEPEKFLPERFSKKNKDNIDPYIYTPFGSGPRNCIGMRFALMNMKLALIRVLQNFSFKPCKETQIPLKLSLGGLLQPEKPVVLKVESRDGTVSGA
Chain of Voltage-gated inwardly rectifying potassium channel KCNH2 (Homo sapiens) (Q12809 whole entry, looked up): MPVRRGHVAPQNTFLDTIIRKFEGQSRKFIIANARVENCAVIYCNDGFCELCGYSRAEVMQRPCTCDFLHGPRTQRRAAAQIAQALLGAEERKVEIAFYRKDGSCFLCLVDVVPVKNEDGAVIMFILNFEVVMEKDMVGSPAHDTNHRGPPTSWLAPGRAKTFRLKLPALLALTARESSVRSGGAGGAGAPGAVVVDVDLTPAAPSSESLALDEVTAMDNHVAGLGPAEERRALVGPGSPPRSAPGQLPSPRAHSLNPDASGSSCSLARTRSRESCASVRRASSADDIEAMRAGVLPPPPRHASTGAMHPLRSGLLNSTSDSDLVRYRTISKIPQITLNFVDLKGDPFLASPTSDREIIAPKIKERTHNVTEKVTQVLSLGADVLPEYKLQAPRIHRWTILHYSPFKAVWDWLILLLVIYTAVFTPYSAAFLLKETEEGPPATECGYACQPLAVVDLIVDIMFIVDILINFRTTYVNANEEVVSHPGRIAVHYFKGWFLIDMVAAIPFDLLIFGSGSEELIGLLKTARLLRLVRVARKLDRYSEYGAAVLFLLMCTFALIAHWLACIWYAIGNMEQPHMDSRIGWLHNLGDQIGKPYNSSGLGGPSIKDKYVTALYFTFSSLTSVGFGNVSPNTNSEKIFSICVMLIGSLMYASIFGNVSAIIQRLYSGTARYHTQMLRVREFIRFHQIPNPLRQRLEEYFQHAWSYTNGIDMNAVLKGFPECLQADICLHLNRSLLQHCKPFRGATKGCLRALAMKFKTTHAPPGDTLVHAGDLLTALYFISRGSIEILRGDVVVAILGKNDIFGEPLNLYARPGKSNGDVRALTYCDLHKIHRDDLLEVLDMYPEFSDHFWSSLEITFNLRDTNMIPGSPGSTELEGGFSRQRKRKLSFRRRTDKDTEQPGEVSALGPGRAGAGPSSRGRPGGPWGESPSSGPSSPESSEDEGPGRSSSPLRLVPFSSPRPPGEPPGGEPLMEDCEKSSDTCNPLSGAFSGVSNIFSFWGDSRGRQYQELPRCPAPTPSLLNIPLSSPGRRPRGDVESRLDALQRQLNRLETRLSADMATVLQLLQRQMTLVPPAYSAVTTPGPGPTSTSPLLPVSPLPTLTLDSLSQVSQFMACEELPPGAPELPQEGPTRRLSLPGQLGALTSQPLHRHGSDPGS
Chain of Thyrotropin-releasing hormone receptor (Homo sapiens) (P34981 whole entry, looked up): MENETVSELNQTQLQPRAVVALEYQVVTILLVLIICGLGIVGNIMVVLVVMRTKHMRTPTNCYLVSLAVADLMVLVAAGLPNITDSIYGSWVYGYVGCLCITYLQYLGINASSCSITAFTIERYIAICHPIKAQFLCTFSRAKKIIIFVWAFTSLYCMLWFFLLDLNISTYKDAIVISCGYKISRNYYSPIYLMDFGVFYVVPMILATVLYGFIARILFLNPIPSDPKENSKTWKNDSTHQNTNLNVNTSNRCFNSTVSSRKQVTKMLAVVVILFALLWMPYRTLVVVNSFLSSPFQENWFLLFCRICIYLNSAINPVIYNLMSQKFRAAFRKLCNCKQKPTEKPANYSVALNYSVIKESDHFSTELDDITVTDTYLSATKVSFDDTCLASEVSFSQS
Chain of Cytochrome P450 2C9 (Homo sapiens) (P11712 whole entry, looked up): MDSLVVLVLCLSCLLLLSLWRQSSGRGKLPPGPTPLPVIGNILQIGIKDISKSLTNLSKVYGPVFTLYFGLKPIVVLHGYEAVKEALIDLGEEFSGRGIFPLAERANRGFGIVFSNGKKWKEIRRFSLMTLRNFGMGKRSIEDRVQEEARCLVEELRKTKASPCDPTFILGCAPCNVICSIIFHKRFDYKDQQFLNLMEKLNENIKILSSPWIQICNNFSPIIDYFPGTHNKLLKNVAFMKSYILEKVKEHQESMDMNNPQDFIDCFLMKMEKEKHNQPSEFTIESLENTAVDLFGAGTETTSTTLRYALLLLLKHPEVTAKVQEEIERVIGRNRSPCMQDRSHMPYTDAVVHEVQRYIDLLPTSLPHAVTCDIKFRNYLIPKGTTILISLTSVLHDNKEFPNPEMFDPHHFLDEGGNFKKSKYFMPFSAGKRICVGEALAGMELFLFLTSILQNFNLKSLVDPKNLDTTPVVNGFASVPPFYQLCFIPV
Chain of Cytochrome P450 1A2 (Homo sapiens) (P05177 whole entry, looked up): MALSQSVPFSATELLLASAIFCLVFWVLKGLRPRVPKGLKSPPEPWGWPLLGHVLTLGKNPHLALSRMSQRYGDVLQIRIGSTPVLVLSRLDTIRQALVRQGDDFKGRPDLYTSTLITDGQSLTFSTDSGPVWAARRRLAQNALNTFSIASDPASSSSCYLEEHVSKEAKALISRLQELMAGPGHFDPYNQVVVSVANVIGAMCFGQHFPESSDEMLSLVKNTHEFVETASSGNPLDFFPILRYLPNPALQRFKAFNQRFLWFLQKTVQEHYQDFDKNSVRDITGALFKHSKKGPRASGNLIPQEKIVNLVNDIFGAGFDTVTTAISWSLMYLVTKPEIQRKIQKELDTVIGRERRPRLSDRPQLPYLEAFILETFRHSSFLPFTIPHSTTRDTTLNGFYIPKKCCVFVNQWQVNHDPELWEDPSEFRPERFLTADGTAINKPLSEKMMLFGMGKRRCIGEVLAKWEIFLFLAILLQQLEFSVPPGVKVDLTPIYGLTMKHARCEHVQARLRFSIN
Chain of Nuclear receptor subfamily 1 group I member 2 (Rattus norvegicus) (Q9R1A7 whole entry, looked up): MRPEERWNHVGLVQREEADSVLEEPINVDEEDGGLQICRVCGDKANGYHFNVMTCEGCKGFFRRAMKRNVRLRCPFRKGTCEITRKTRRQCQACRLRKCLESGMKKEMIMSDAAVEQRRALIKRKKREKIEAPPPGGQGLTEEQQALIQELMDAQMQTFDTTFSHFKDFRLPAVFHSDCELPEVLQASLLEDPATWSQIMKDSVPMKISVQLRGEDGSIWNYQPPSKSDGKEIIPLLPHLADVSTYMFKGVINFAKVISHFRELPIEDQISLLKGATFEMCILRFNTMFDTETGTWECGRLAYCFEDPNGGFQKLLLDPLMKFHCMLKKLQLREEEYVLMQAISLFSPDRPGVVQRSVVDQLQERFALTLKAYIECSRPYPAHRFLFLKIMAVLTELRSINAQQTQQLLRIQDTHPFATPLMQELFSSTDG
Chain of Nuclear receptor subfamily 1 group I member 2 (Homo sapiens) (O75469 whole entry, looked up): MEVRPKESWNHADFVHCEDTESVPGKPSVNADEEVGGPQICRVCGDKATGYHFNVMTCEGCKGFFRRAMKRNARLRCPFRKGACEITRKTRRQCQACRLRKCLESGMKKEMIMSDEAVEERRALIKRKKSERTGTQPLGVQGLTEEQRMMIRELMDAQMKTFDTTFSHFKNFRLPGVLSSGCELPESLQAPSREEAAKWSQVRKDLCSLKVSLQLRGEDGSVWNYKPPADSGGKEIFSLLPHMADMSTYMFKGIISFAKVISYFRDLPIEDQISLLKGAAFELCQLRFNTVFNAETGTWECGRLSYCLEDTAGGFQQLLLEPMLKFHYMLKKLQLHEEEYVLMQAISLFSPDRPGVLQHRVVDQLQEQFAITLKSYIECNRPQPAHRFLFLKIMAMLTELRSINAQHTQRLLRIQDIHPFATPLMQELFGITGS
Chain of Cytochrome P450 2D6 (Homo sapiens) (P10635 whole entry, looked up): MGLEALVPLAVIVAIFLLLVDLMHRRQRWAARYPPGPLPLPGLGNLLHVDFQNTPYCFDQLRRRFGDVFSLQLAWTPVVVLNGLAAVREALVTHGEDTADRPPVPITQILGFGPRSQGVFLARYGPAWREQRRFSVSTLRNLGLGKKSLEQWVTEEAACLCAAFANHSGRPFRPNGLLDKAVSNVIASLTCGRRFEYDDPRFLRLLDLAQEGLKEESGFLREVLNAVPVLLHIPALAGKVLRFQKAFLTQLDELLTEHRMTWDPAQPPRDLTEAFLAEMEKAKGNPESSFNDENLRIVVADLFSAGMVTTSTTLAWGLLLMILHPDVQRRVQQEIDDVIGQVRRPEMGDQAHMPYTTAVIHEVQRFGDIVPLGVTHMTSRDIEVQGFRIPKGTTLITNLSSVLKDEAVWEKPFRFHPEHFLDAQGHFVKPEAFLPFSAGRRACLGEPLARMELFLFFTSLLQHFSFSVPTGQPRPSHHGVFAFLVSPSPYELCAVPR
Chain of Cytochrome P450 2C19 (Homo sapiens) (P33261 whole entry, looked up): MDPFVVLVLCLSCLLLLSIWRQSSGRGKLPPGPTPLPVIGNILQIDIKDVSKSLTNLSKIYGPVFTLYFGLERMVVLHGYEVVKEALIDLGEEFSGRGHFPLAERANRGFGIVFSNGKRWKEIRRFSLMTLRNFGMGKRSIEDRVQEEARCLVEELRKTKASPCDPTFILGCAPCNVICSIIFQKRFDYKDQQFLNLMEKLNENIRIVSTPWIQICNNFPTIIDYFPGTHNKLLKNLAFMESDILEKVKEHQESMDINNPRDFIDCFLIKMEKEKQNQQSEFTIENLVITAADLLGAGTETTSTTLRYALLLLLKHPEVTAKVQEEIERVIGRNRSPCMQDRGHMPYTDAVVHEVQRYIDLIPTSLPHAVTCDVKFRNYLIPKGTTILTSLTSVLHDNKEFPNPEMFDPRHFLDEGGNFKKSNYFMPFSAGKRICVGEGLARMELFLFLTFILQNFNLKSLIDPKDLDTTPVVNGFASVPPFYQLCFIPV

In the case of `CCCCCCCCCCCCCCCCO`, the result in [1], in test [5] and in test [9] was inactive. In addition, the Potency entry in test [2], in [3], in [4], in test [6], in test [8] and in [10] was “inactive” throughout. Moreover, the Potency result in test [11], in test [13], in test [14] and in test [15] was “inactive” each time. In addition, the max activation in test [7] was -1.74% (inactive). Further, the Potency in test [12] is 17.8 µM (active) and inactive.

In the case of `C[Si]1(C)O[Si](C)(C)O[Si](C)(C)O[Si](C)(C)O1`, the outcome in [1] and in [5] was inactive. The Potency result in [2], in test [3], in test [4], in [6], in [10] and in [11] was “inactive” in each case. Besides, the Potency result in test [12], in test [13], in test [14] and in test [15] was “inactive” throughout.

With `CCCCCCCCCCO`, the call in [1] and in test [5] was inactive. For the same molecule, the Potency entry in test [2], in test [3], in test [4], in [6], in [10] and in [11] was “inactive” each time. Further, the Potency entry in test [12], in test [14] and in test [15] was “inactive” throughout. In addition, the Potency result in [13] is “inactive and 31.7 µM (active)”.

As to `Cc1ccc2ncccc2c1`, the result in [1] and in [5] was inactive. Further, the Potency result in [2], in test [3], in [4], in [6], in test [16] and in [10] was “inactive” each time. The Potency entry in test [11], in test [14] and in test [15] was “inactive” each time. Also, the Potency in [13] was 39.9 µM (active) and inactive.

In the case of `Nc1nc(N)nc(-c2ccccc2)n1`, the result in test [1] and in test [5] was inactive. Besides, the Potency result in test [2], in test [3], in test [4], in test [6], in test [10] and in test [11] was “inactive” in each case. In addition, the Potency entry in test [12], in [14] and in test [15] was “inactive” throughout. In [13], the Potency is 31.4 µM (active) and 35.6 µM (active).

As to `O=c1[nH]cnc2[nH]ncc12`, the Potency entry in [2], in test [3], in [4], in [6], in test [10] and in [11] was “inactive” in each case. Also, the Potency result in [12], in test [13], in test [14] and in test [15] was “inactive” each time. Also, the outcome in [5] was inactive.

Take `CCCCCCC=O`: the outcome in test [1] and in test [5] was inactive. The Potency entry in test [2], in test [3], in test [4], in [6], in [13] and in test [14] was “inactive” in each case. Also, the Potency entry in test [15] was “inactive”. Further, the Potency result in test [10] was “inactive and 17.8 µM (active)”; in [11], 40.8 µM (active) and 39.9 µM (active).

Regarding `CCOC(=O)n1ccn(C)c1=S`, the Potency entry in test [2], in test [3], in [4], in test [6], in test [16] and in test [8] was “inactive” throughout. Also, the Potency entry in [10], in test [11], in test [12], in test [14] and in test [15] was “inactive” in each case. Also, the outcome in test [5] and in test [9] was inactive. In test [7], the max activation is -4.98% (inactive). In addition, in test [13], the Potency was 39.9 µM (active) and inactive.

Turning to `C[C@]12CC[C@@H]3c4ccc(O)cc4CC[C@H]3[C@@H]1C[C@@H](O)[C@@H]2O`, the Potency result in test [2], in test [3], in test [4], in [6], in test [16] and in test [8] was “inactive” each time. The Potency result in test [10], in test [11], in [12], in test [14] and in test [15] was “inactive” in each case. Moreover, the molecule was classed as inactive in test [5] and in [9]. Further, the max activation in test [7] was -0.315% (inactive). Moreover, in test [13], the Potency was 31.7 µM (active) and inactive.

For the molecule `CC(C)CC(C)O` (stereo not given), the Potency entry in test [2], in test [3], in test [4], in test [6], in test [10] and in test [11] was “inactive” each time. Also, the Potency entry in [14] and in test [15] was “inactive” each time. Also, the result in test [5] was inactive. Also, the Potency entry in test [12] is “inactive and 31.7 µM (active)”.
